This is an account of results in PubChem BioAssay (EPA / NIEHS).

Records with an inconclusive call do not appear. Active and inactive are the calls of the source. Rule for the calls, unless noted: active = hit-call score of the fitted dose curve at least 0.9, where 1 is the maximum; inactive = score below 0.9.

The AC50 is the concentration at which the activity in the assay is half-maximal.

The target in assay [1] is Paired box protein Pax-6 (Homo sapiens) (UniProt P26367). Nature of the assay: ATG_Pax6_CIS: Attagene CIS-FACTORIAL HepG2 Assay for human Paired Box 6 (PAX6) (AID 2282956). The note with it: HepG2 CIS-FACTORIAL PAX6 reporter transcription, RNA readout; actives raise or lower the signal. The method in brief:
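Values derive from bidirectional curve fitting of reporter mRNA signal relative to DMSO. HepG2 cells bearing transfected cis-regulated MRTUs were exposed for 24 h; transcripts were read by RT-PCR and capillary electrophoresis.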

Assay [2] in a line: ATG_PXRE_CIS: Attagene CIS-FACTORIAL HepG2 Assay for human Pregnane X Receptor Element (PXRE) (AID 2282957). The note with it: HepG2 Attagene CIS-FACTORIAL PXRE reporter, mRNA; actives raise or lower the signal. The method in brief: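 Bidirectional activity, baselined to DMSO, derived from reporter mRNA fluorescence (RT-PCR plus capillary electrophoresis) in HepG2 cells bearing cis-promoter reporter units, 24 h exposure.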

A short description of assay [3]: ATG_PPRE_CIS: Attagene CIS-FACTORIAL HepG2 Assay for human Peroxisome Proliferator-activated Response Element (PPRE) (AID 2282958). The note with it: HepG2 PPRE cis-element reporter, Attagene transcription factor profiling; actives raise or lower the signal. The method in brief:
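HepG2 cells transiently transfected with multiplexed cis-element reporter units measure endogenous transcription factor activity. After 24 h compound exposure, reporter mRNA is quantified by RT-PCR, 6-FAM labeling, HpaI digestion and capillary electrophoresis; bidirectional fits are made against DMSO baseline.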

Assay [4] in a line: ATG_RORE_CIS: Attagene CIS-FACTORIAL HepG2 Assay for human RAR-related Orphan Receptor Element (RORE) (AID 2282959). The note with it: HepG2 Attagene cis-factorial RORE reporter, mRNA; actives raise or lower the signal. The essentials:
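HepG2 cells transiently transfected with multiple cis-element reporter transcription units, exposed to chemical for 24 h. Reporter mRNA quantified by RT-PCR, 6-FAM primer-extension labeling, HpaI digestion and capillary electrophoresis; bidirectional fit versus DMSO baseline.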

The nature of assay [5]: ATG_Sox_CIS: Attagene CIS-FACTORIAL HepG2 Assay for human SRY-box transcription factor (SOX) (AID 2282960). The note with it: HepG2 Attagene cis-factorial SOX reporter, mRNA; actives raise or lower the signal. The method in brief:
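HepG2 cells transiently transfected with cis-element-driven multiple reporter transcription units, dosed 24 h; reporter mRNA measured by RT-PCR, FAM labelling, HpaI digestion and capillary electrophoresis. Bidirectional fit versus DMSO baseline.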

The target in assay [6] is Transcription factor Sp1 (Homo sapiens) (UniProt P08047). Nature of the assay: ATG_Sp1_CIS: Attagene CIS-FACTORIAL HepG2 Assay for human Specificity Protein 1 (Sp1) (AID 2282961). The note with it: HepG2 Sp1 cis-reporter transcription, actives raise or lower the signal. The essentials:
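HepG2 cells transiently transfected with multiple reporter transcription units driven by cis-regulatory elements; Sp1-responsive reporter mRNA measured 24 h after dosing by RT-PCR and capillary electrophoresis fluorescence, fitted bidirectionally against DMSO baseline.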

Assay [7] can be described thus: ATG_SREBP_CIS: Attagene CIS-FACTORIAL HepG2 Assay for human Sterol Regulatory Element Binding (SREBP) (AID 2282962). The note with it: HepG2 Attagene cis-factorial SREBP reporter, mRNA; actives raise or lower the signal. The essentials:
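Values derive from bidirectional curve fitting with DMSO as baseline. The underlying measurement is reporter mRNA from cis-element-regulated units in transiently transfected HepG2, quantified by RT-PCR and capillary electrophoresis after 24 h exposure.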

The target of assay [8] is Signal transducer and activator of transcription 3 (Homo sapiens) (UniProt P40763). In words: ATG_STAT3_CIS: Attagene CIS-FACTORIAL HepG2 Assay for human Signal Transducer and Activator of Transcription 3 (STAT3) (AID 2282963). The note with it: HepG2, Attagene cis-factorial STAT3 reporter transcription; actives raise or lower the signal. The method in brief:
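Readout is reporter transcript quantified by RT-PCR and capillary electrophoresis, with 6-FAM primer extension and HpaI digestion. Total RNA is taken 24 h after dosing transiently transfected HepG2 carrying cis-regulated reporter units. Bidirectional fit against DMSO.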

A short description of assay [9]: ATG_TA_CIS: Attagene CIS-FACTORIAL HepG2 Assay for human TA Basal Promoter (AID 2282964). The note with it: HepG2 Attagene CIS-factorial TA basal promoter reporter; actives raise or lower the signal. The method in brief:
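HepG2 cells transiently transfected with multiple reporter units under cis promoter elements, reporting endogenous transcription factor activity; this endpoint tracks the TA basal promoter as background control. Reporter mRNA after 24 h dosing measured by RT-PCR/capillary electrophoresis; bidirectional fits versus DMSO.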

Assay [10] in a line: ATG_TAL_CIS: Attagene CIS-FACTORIAL HepG2 Assay for human TAL Basal Promoter (AID 2282966).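 Note: background control endpoint measuring basal TAL promoter reporter mRNA not a specific factor.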 The note with it: HepG2 Attagene cis-factorial TAL promoter reporter; actives raise or lower the signal. The essentials:
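Human hepatoma HepG2 cells, transfected with promoter-regulated reporter units, were treated 24 h. Reporter transcript levels, measured through RT-PCR and capillary electrophoresis, were fitted for gain or loss relative to DMSO.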

The nature of assay [11]: ATG_TGFb_CIS: Attagene CIS-FACTORIAL HepG2 Assay for human Transforming Growth Factor (TGF) (AID 2282967). The note with it: HepG2 Attagene CIS TGFb reporter, mRNA transcription; actives raise or lower the signal. The method in brief:
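HepG2 cells transiently transfected with cis-promoter-driven multiple reporter units measure endogenous TF activity; reporter mRNA quantified at 24 h by RT-PCR, FAM labeling, HpaI digestion and capillary electrophoresis. Bidirectional fit vs DMSO.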

Assay [12] in a line: ATG_VDRE_CIS: Attagene CIS-FACTORIAL HepG2 Assay for human Vitamin D Receptor Element (VDRE) (AID 2282968). The note with it: HepG2 VDRE cis-reporter transcription, actives raise or lower the signal. The essentials:
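Readout is VDRE-driven reporter mRNA reflecting endogenous factor activity in human HepG2 cells, sampled 24 h post-dose. Quantification used labelled RT-PCR products separated by capillary electrophoresis; bidirectional analysis relative to DMSO.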

Assay [13] deals with Steroid hormone receptor ERR1 (Homo sapiens) (UniProt P11474). In words: ATG_ERRa_TRANS: Attagene TRANS-FACTORIAL HepG2 Assay for human Estrogen-Related Receptor alpha (ERRa) (AID 2282971; active = hit-call score of the fitted dose curve at least 0.9, where 1 is the maximum). The note with it: HepG2 Attagene TRANS reporter, ERRa transactivation. The essentials:
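Signal gain relative to DMSO for an ERRa-Gal4 chimeric receptor, read as reporter mRNA by RT-PCR/capillary electrophoresis. Human HepG2 liver cells, transient multiplex reporter transfection, 24 h chemical exposure.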

The target in assay [14] is X-box-binding protein 1 (Homo sapiens) (UniProt P17861). Nature of the assay: ATG_Xbp1_CIS: Attagene CIS-FACTORIAL HepG2 Assay for human X-box Binding Protein 1 (XBP1) (AID 2282972). The note with it: HepG2 XBP1 cis-element reporter, Attagene multiplex; actives raise or lower the signal. The essentials:
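Human hepatoma HepG2, cis-element reporter system, 24 h treatment; mRNA quantified by RT-PCR/CE fluorescence; fit relative to DMSO.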

The nature of assay [15]: ATG_GAL4_TRANS: Attagene TRANS-FACTORIAL HepG2 Assay for GAL4 (Internal Marker) (AID 2282976; active = hit-call score of the fitted dose curve at least 0.9, where 1 is the maximum). The note with it: HepG2 Attagene TRANS GAL4 internal marker reporter. The essentials: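 Liver HepG2 line bearing multiplexed GAL4-UAS reporter constructs; 24 h chemical treatment. Transcripts were quantified as fluorescent fragments on capillary electrophoresis after RT-PCR and HpaI cut, with activity fitted upward from DMSO.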

Assay [16] has as its target Nuclear receptor subfamily 1 group I member 3 (Homo sapiens) (UniProt Q14994). Nature of the assay: ATG_CAR_TRANS: Attagene TRANS-FACTORIAL HepG2 Assay for human Constitutive Androstane Receptor (CAR) (AID 2282969; active = hit-call score of the fitted dose curve at least 0.9, where 1 is the maximum;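 note: activators raise reporter mRNA above DMSO so AC50 marks induction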). The note with it: HepG2 Attagene TRANS-FACTORIAL CAR reporter. The method in brief:
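Signal is reporter mRNA induction relative to DMSO, measured 24 h after dosing by RT-PCR with fluorescent primer extension and capillary electrophoresis. Human HepG2 liver cells carried transiently transfected chimeric NR-Gal4/GAL4-UAS reporter constructs.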

Assay [17] concerns the target Estrogen receptor (Homo sapiens) (UniProt P03372). In words: ATG_ERa_TRANS: Attagene TRANS-FACTORIAL HepG2 Assay for human Estrogen Receptor alpha (ERa) (AID 2282970; active = hit-call score of the fitted dose curve at least 0.9, where 1 is the maximum). The note with it: HepG2 Attagene TRANS ERa GAL4 reporter, mRNA. The method in brief: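 Signal derives from fluorescence of labelled reporter PCR fragments separated by capillary electrophoresis. HepG2 cells transiently carrying multiple GAL4-UAS reporter units were treated 24 hours, and induction above DMSO baseline was fitted as activity.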

The nature of assay [18]: ATG_M_19_TRANS: Attagene TRANS-FACTORIAL HepG2 Assay for M19 Transcription Factor (Internal Marker) (AID 2282974; active = hit-call score of the fitted dose curve at least 0.9, where 1 is the maximum). The note with it: HepG2 Attagene TRANS-FACTORIAL M19 internal marker reporter. The essentials:
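HepG2 cells transiently transfected with multiple GAL4-UAS reporter transcription units were exposed to chemicals for 24 h. Reporter mRNA was read by RT-PCR, 6-FAM primer extension, HpaI digestion and capillary electrophoresis; gain of signal fitted relative to DMSO.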

Assay [19] in a line: ATG_TCF_b_cat_CIS: Attagene CIS-FACTORIAL HepG2 Assay for human T-Cell-Factor with beta-catenin (TCF/b-cat) (AID 2282965). The note with it: HepG2 TCF/beta-catenin cis-reporter transcription, actives raise or lower the signal. The essentials: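 Endogenous transcription factor activity is captured through cis-promoter reporter constructs transiently introduced into human HepG2 liver cells. Induced reporter mRNA is measured after 24 h and fitted bidirectionally relative to DMSO.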

Estrogen receptor (Homo sapiens), sequence (P03372 whole entry, looked up, the tested form may be a part): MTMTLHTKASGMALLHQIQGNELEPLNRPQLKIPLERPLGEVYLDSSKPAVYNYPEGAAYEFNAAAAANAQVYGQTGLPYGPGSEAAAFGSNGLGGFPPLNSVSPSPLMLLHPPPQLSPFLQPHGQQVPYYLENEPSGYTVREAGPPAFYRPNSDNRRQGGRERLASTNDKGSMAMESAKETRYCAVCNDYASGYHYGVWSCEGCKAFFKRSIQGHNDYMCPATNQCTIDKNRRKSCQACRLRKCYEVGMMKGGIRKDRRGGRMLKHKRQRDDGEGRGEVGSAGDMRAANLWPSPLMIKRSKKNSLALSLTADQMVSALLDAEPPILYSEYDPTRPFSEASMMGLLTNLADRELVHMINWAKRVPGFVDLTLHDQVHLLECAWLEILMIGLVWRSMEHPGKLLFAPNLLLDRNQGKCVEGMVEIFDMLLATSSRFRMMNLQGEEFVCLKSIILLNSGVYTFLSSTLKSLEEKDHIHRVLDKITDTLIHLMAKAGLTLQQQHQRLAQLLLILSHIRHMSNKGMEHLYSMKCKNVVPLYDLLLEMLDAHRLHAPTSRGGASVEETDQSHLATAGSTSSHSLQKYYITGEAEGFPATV
X-box-binding protein 1 (Homo sapiens), sequence (P17861 whole entry, looked up): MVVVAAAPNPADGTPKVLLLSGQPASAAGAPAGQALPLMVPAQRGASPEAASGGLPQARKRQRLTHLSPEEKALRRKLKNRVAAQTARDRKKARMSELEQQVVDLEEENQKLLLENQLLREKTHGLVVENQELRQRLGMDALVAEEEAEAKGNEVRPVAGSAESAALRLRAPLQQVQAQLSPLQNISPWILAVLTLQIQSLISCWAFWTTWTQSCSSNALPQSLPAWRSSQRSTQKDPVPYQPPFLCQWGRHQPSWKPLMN
Paired box protein Pax-6 (Homo sapiens), sequence (P26367 whole entry, looked up): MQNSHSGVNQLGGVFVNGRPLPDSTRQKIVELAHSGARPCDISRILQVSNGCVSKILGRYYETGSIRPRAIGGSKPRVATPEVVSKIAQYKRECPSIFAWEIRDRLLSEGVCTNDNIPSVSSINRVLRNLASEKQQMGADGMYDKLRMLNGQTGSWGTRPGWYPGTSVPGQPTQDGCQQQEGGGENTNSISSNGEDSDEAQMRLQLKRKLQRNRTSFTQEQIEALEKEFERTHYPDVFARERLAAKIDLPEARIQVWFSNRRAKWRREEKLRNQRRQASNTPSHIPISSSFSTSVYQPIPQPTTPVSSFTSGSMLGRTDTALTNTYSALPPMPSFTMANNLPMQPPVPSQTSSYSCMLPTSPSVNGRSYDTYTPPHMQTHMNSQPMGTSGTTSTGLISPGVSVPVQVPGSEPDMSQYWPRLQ
Transcription factor Sp1 (Homo sapiens), sequence (P08047 whole entry, looked up): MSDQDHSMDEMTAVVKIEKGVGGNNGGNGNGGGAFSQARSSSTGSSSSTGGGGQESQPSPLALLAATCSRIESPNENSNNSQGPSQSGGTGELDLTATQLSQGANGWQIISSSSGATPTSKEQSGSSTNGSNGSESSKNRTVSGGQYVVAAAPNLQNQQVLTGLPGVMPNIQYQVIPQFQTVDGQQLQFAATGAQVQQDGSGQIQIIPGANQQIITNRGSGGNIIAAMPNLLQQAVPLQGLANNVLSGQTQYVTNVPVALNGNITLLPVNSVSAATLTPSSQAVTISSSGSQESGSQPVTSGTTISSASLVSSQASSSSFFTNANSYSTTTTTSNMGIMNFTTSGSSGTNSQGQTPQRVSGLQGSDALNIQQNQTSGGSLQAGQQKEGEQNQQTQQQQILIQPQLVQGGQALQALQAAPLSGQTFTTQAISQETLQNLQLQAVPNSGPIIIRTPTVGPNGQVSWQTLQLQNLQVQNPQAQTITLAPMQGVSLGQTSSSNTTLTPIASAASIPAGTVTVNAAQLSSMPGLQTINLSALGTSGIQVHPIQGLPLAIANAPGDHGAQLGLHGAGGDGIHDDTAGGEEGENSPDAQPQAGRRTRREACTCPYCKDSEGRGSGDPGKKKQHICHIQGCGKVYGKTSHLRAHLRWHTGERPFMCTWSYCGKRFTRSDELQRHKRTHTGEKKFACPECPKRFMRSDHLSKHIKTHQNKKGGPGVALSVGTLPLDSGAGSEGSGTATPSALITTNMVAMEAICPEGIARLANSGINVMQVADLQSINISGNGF
Signal transducer and activator of transcription 3 (Homo sapiens), sequence (P40763 whole entry, looked up): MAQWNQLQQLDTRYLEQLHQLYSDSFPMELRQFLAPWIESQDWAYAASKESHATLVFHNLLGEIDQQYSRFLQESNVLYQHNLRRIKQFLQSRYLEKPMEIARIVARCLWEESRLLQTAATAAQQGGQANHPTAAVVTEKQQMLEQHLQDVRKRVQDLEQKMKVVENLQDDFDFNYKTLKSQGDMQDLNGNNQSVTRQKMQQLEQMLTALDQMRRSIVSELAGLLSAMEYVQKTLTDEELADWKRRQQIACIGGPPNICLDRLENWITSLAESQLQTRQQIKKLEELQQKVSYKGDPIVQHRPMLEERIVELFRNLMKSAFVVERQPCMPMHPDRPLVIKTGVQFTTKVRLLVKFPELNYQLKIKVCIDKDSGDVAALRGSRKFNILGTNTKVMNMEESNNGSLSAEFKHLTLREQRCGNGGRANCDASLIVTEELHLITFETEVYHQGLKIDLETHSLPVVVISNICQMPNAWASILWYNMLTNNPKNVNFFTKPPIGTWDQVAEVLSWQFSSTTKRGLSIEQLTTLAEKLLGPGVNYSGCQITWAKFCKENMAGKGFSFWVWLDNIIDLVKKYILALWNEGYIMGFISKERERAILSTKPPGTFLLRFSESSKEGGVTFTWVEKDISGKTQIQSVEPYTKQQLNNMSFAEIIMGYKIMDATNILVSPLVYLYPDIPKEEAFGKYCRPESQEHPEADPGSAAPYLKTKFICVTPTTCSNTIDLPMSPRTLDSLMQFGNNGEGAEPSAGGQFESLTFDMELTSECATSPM
Steroid hormone receptor ERR1 (Homo sapiens), sequence (P11474 whole entry, looked up, the tested form may be a part): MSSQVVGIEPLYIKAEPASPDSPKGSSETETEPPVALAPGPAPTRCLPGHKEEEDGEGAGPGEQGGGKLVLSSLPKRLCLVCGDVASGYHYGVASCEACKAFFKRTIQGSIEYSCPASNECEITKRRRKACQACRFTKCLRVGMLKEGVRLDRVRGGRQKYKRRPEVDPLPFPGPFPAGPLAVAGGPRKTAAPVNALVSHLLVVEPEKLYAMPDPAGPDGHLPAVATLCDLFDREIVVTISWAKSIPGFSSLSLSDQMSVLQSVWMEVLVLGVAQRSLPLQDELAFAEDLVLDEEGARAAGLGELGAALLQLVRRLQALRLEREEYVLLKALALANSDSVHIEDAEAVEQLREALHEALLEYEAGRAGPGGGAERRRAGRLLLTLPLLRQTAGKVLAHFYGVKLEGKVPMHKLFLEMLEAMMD
Nuclear receptor subfamily 1 group I member 3 (Homo sapiens), sequence (Q14994 whole entry, looked up, the tested form may be a part): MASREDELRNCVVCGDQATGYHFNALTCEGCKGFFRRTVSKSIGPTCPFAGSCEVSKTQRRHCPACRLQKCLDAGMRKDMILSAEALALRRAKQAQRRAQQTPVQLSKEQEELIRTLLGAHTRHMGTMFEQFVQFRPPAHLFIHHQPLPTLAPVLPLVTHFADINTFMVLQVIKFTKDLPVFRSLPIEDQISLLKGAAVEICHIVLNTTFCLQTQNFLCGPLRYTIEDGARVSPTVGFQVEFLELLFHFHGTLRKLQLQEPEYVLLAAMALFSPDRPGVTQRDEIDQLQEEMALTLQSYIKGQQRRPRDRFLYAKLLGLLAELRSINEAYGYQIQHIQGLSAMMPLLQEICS

In the case of `CCn1cc(C(=O)O)c(=O)c2ccc(C)nc21`, the compound was called inactive in assay [1], in [2], in assay [3], in assay [4], in assay [5] and in assay [6]. Also, the outcome in assay [7], in assay [8], in assay [9], in assay [10], in [11] and in [12] was inactive. In addition, the outcome in assay [13], in assay [14] and in [15] was inactive.

As for `CC(C)Cc1ccccc1`, the call in [1], in assay [2], in assay [3], in assay [4], in assay [5] and in assay [6] was inactive. Besides, the compound was called inactive in assay [7], in assay [8], in assay [9], in assay [10], in assay [11] and in [14].

Consider `CCOC(=O)C=Cc1ccccc1`, for which the call in [1], in [3], in assay [4], in [5], in [6] and in [7] was inactive. Also, the call in [8], in assay [9], in [10], in [11], in [12] and in assay [16] was inactive. Moreover, the result in [17], in assay [14], in [18] and in assay [15] was inactive. Besides, the AC50 in assay [2] was 27.8 µM (active).

As for `Nc1ccn([C@H]2CC[C@@H](CO)O2)c(=O)n1`, the compound was called inactive in assay [1], in [2], in [3], in [4], in assay [5] and in assay [6]. Also, the compound was called inactive in [7], in assay [8], in assay [9], in assay [19], in assay [10] and in assay [11]. For the same compound, the outcome in assay [14] was inactive.

Take `CC1=CC[C@@H]2C[C@H]1C2(C)C`: the compound was classed as inactive in [1], in [2], in [3], in assay [4], in assay [5] and in [6]. The result in assay [7], in assay [9], in [19], in assay [10], in assay [11] and in assay [12] was inactive. In addition, the call in assay [14] was inactive.

On to `CC(C)N(c1ccccc1)C(C)C`, for which the compound was called inactive in assay [1], in assay [2], in assay [3], in assay [4], in assay [5] and in [7]. Besides, the outcome in [8], in assay [9], in [11], in assay [12], in [17] and in [14] was inactive.

In the case of `c1ccc(Sc2ccccc2)cc1`, the call in assay [1], in assay [4], in [5], in [6], in assay [7] and in [8] was inactive. The outcome in assay [9], in assay [19], in [12], in [14], in assay [18] and in assay [15] was inactive. Besides, the figures for the AC50 in [2] and in [17] were 62.7 µM (active) and 38.3 µM (active), respectively.

Turning to `c1ccc2scnc2c1`, the outcome in [1], in assay [3], in assay [4], in [5], in assay [8] and in assay [9] was inactive. Moreover, the outcome in assay [19], in assay [10], in assay [11], in [12], in [17] and in assay [14] was inactive. The outcome in [15] was inactive. Moreover, the AC50 in assay [2] was 55.6 µM (active).

For `CCCCCCCCCCCCCCCCCC(=O)OCCCCCCCCCCCCCC(C)C`, the compound was classed as inactive in [1], in assay [3], in [4], in assay [5], in assay [7] and in assay [8]. Further, the compound was called inactive in assay [9], in assay [19], in [10], in assay [11], in assay [12] and in assay [17]. Further, the compound was called inactive in assay [14] and in assay [15]. Besides, in assay [2], the AC50 was 46.9 µM (active).

As to `CC/C=C\CCOC(=O)C(C)C`, the result in [1], in assay [2], in assay [3], in assay [5], in assay [6] and in [7] was inactive. The outcome in assay [8], in [9], in [19], in [10], in [12] and in assay [14] was inactive. In addition, the result in assay [18] and in assay [15] was inactive.
